Screening results from PubChem.
Only some compounds are listed: those with a hit (about 1.9% of all), similar ones and a draw of the others.
Autofluor Jurkat = autofluorescence counter-screen for VLA-4 integrin assays. Jurkat cells, compound autofluorescence, flow cytometry; active compounds read high; 1 = vehicle-only cell background. fluorescence ratio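 (tested at 10 µM compound in the well)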. 24,000 tested, 0.61% active. AID 576;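 active = fluorescence ratio above 2.44, which is 1 plus 3 SD of all ratios; inconclusive = signal too bright to measure linearly, ratio around 10 or more; inactive = fluorescence ratio below 2.44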;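 also: green fluorescence of cells measured with 488 nm excitation and 530 nm emission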
VLA-4 allo ag = allosterically activates the human VLA-4 integrin | P13612 | Jurkat cells, LDV-FITC binding, flow cytometry | activation, % at 10 µM (by protocol) | 24,000 tested, under 10 active;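 active = fluorescent ligand binding to cells raised by more than 40% of the manganese-induced maximum; inconclusive = compound's own fluorescence above 85% of the ligand control signal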;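 also: 0% = ligand binding without compound and 100% = manganese-stimulated maximal binding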
FPRL1 binder = human FPRL1 ligand, with FPR counter-screen. FPRL1-expressing cells, fluorescent ligand binding inhibition, flow cytometry. inhibition, % (no concentration beside the values). 24,000 tested, 0.3% active;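 also: 0% = buffer alone and 100% = receptor blocker peptide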
Target sequence (P25090 whole entry, looked up): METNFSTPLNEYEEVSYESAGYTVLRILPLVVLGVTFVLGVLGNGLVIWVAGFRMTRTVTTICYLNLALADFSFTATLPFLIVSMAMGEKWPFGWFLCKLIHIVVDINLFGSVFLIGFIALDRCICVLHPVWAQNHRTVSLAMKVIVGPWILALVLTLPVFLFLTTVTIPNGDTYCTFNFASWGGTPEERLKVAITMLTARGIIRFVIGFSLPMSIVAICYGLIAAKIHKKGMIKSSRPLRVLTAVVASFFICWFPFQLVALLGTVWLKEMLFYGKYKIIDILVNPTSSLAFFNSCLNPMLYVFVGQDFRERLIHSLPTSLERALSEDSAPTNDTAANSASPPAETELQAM
VLA-4 antagonist = inhibition of LDV-FITC ligand binding to human VLA-4 integrin; Jurkat cells, LDV-FITC binding with Mn2+, flow cytometry; 100% = Mn2+-driven binding gain fully reversed; inhibition, % at 10 µM (by protocol); P13612; 24,000 tested, 0.2% active; AID 529;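 active = inhibition above 50%; inconclusive = compound itself fluorescent, judged against control cell fluorescence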;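 also: 0% = Mn2+ stimulated cells lacking compound and 100% = ligand binding without Mn2+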
Proteasome disasm = blocks ATP-dependent breakdown of the yeast 26S proteasome; AID 751; inhibition of disassembly, % (no concentration beside the values); anti-FLAG beads, GFP-proteasome disassembly, flow cytometry; 24,000 tested, 0.2% active;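 active = inhibition of disassembly above about 33%, limit read from the data; inconclusive = likely self-fluorescent, control bead median signal at least 40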;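 also: plate controls were ATP control with full disassembly for no effect and ATP-gamma-S intact proteasomes for full effect; higher percent means more bead fluorescence retained so stronger block of disassembly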
FPR ligand = binds the human formylpeptide receptor FPR; P21462; FPR-expressing cells, fluorescent ligand binding, flow cytometry; inhibition, % (no concentration beside the values); 24,000 tested, 0.74% active; AID 440;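 also: 0% = buffer wells and 100% = receptor blocker peptide wells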
Active calls of the source: *; ? = inconclusive; . = no result shown. Rule as the data show it, unless noted: active = inhibition above about 30%; inconclusive = no clear call, values can overlap the other calls; inactive = below that.

SMILES	Autofluor Jurkat	VLA-4 allo ag	FPRL1 binder	VLA-4 antagonist	Proteasome disasm	FPR ligand
COc1ccc2c(c1)C(=O)N(c1ccccc1OC)C(=O)C2	6.3*	?	-2	?	1	-3
Cc1ccc(-c2nnc3c4ccccc4c(C)nn23)cc1S(=O)(=O)N1CCN(C)CC1	1.1	-10	-1	6	-1	-7
Cc1[nH]n2c(=O)c3c(nc2c1-c1ccc(Cl)cc1)CCC3	.	.	0	.	.	51*
O=S1(=O)C=C(Sc2nc3cc(Cl)ccc3o2)c2ccccc21	9.6*	?	-44	?	13	-20
CCc1ccc(-c2nc(CSCC(=O)NCCCN3CCCC3=O)c(C)o2)cc1	1.1	-2	2	3	0	2
O=C(c1cc2nc(-c3ccco3)cc(C(F)(F)F)n2n1)N1CCN(c2ccccn2)CC1	1.1	?	-5	?	7	-13
CCCCNC(=O)C(C#N)c1nc2ccccc2nc1N1CCCC1 (stereo not drawn)	2.5*	?	-5	?	2	-13
COc1cc(C2/C(=C(\O)c3ccc4c(c3)CC(C)O4)C(=O)C(=O)N2CCCn2ccnc2)ccc1O (stereo not drawn)	.	.	33*	.	.	44*
CCN(Cc1ccccc1)S(=O)(=O)c1ccc(C(=O)Nc2nnc(-c3ccccc3OC)o2)cc1	1.4	?	-2	?	-1	-8
C=CCn1c(NC(=O)c2ccccc2)c(C#N)c2nc3ccccc3nc21	.	.	32*	.	.	?
CCn1cc(C(=O)NC2CCC(C)CC2)c(=O)c2cc(S(=O)(=O)N3CCCCC3)ccc21 (stereo not drawn)	1	5	0	0	-1	32*
CCN1C(=O)c2cccc3c(NC(=O)c4ccc(S(=O)(=O)N(C)C)cc4)ccc1c23	1.1	6	-4	-10	1	-4
Cc1cc(N2C(=O)C(O)=C(C(=O)c3ccco3)C2c2cccnc2)no1 (stereo not drawn)	.	.	30*	.	.	30
COc1ccc(S(=O)(=O)Nc2ccc(C)cc2)cc1OC	0.87	12	-3	-20	1	-4
O=C(O)CC1Oc2ccc(Cl)cc2NC1=O (stereo not drawn)	1.1	8	37*	-18	0	-38
COc1ccc(NC(=O)CCc2ccccc2)cc1NC(=O)c1ccco1	1	-8	-3	-3	-3	-7
CCC(Sc1nc2c(c(=O)[nH]1)CCC2)C(=O)Nc1cccc(OC)c1 (stereo not drawn)	1.1	-10	-2	0	1	62*
COc1ccc(CCNC(=O)C2CCCCC2C(=O)O)cc1OC (stereo not drawn)	1	-2	3	-1	1	0
CCOC(=O)Cn1c(=O)oc2cc(S(=O)(=O)Nc3cc(Cl)ccc3OC)ccc21	4.3*	?	?	?	3	-50
Cc1c(C(=O)Nc2ccccc2)sc2nc(-c3ccccc3)cn12	1.3	-11	-4	74*	0	-6
COc1ccc(-c2nc(-c3ccc(Br)o3)no2)cc1OC	1.1	5	31*	-9	0	17
CCOCCCNS(=O)(=O)c1ccc2c(c1)oc(=O)n2CC(=O)OCC	2.5*	?	-10	?	2	-22
CCOC(=O)N1CCC(NC(=O)c2cc(C(=O)Nc3cccc(OC)c3)ccc2CO)CC1	1	4	3	-28	-1	6
O=C(NC1CCCC1)C1c2ccccc2C(=O)N1C1CCCCC1 (stereo not drawn)	1.1	1	5	4	2	12
CCN(CC)c1ccc(-c2c(C#N)c(N)nc(OC)c2C#N)cc1	8.2*	?	-2	?	57*	-6
SMILES	Autofluor Jurkat	VLA-4 allo ag	FPRL1 binder	VLA-4 antagonist	Proteasome disasm	FPR ligand
CCCN1Cc2cccc(C(=O)Nc3ccc(OC)c(OC)c3)c2C1=O	1	4	0	6	-1	-1
COc1ccc(Cl)cc1-n1c(=S)sc2c(=O)[nH]c(SCC(=O)NCC3CCCO3)nc21 (stereo not drawn)	1.1	-3	-3	-10	1	44*
Cc1cccc(NC(=O)c2sc3nc(-c4ccc(F)cc4)cn3c2C)n1	5.1*	?	12	?	75*	-2
Cc1cccc(C(=O)N2CCN(Cc3ccc4c(c3)OCO4)CC2)c1	0.87	12	-2	-10	0	-1
CCc1ccc2nc(NC3=NCN(CCOC)CN3)nc(C)c2c1	1.6	?	3	?	0	-5
COc1cc2c(cc1OC)-c1nnc(-c3cccs3)n1C(C)(C)C2	1	0	0	1	-1	-8
Cc1[nH]n2c(=O)c(C#N)c(-c3ccccc3)nc2c1-c1ccccc1	.	.	-8	.	.	90*
OCc1nc2ccccc2n1CC(O)Cn1ccc2ccccc21 (stereo not drawn)	1.1	-3	51*	-2	1	37*
Cc1ccc(OC(=O)NC2CCS(=O)(=O)C2)cc1C (stereo not drawn)	1.1	2	-2	-26	1	-1
COc1ccc(-c2cn3cccnc3n2)cc1NC(=O)CC(C)C	1.1	1	40*	4	-4	3
Cc1cc(Cl)ccc1OCC(=O)Nn1c(C)ccc1C	1.1	-6	-6	0	2	-10
Cc1ccc(C2C(C(=O)c3ccco3)=C(O)C(=O)N2c2nnc(C)s2)cc1 (stereo not drawn)	.	.	1	.	.	-3
Cc1n[nH]c(C)c1S(=O)(=O)N1CCCC(C(=O)NCc2cccs2)C1 (stereo not drawn)	0.8	21	-1	-40	-1	2
C=CCOc1ccc(C2C(C(=O)c3cccs3)=C(O)C(=O)N2c2nnc(C)s2)cc1 (stereo not drawn)	.	.	21	.	.	43*
Cc1noc(C)c1S(=O)(=O)Nc1ccc(C(=O)NC2CCCCC2)cc1	3*	?	-26	?	3	-4
CCOC(=O)CCc1c(C)c2c(C)nn(-c3ccccc3)c2[nH]c1=O	1.1	-2	2	-9	2	5
Cc1c(C(=O)NC2CC2)oc2ccc(S(=O)(=O)N3CCCCCC3)cc12	1.1	?	2	?	0	5
Cc1cc(N2C(=O)C(=O)/C(=C(/O)c3ccc(F)cc3)C2c2cccc(Br)c2)no1 (stereo not drawn)	.	.	-18	.	.	3
Cc1ccc(S(=O)(=O)N(Cc2nccn2C)C(C)C)cc1	0.97	-3	-1	-15	0	1
